According to PubChem BioAssay AID1494158 (National Center for Advancing Translational Sciences (NCATS), 2020):
Inconclusive results are not listed. Values without a mark were called inactive. The source made the active and inactive calls. Calls follow the shape of the full dose curve.

Experiment: VSV-G qHTS counterscreen for inhibitors of SARS-S pseudo-typed particle cell entry
Settings: VSV-G pseudotyped particle entry counterscreen, luciferase; series mostly up to 57.1 µM; activity, negative = inhibition: at the top concentration

SMILES	Potency	activity, negative = inhibition [%]
C[C@@H](c1nc(-c2ccc(C#N)cc2)cs1)[C@](O)(Cn1cncn1)c1cc(F)ccc1F	21.5 µM (active)	
COc1cccc2c1C(=O)c1c(O)c3c(c(O)c1C2=O)C[C@@](O)(C(=O)CO)C[C@@H]3O[C@H]1C[C@H](N)[C@H](OC2CCCCO2)[C@H](C)O1 (stereo partly specified)	9.61 µM (active)	
O=C1CCc2ccc(OCCCCN3CCN(c4cccc(Cl)c4Cl)CC3)cc2N1	19.2 µM (active)	
CCCCN=C(N)N=C(N)N		-7.93
O=C(Nc1ccc([N+](=O)[O-])cc1Cl)c1cc(Cl)ccc1O	0.482 µM (active)	
CNC(=O)c1cc(Oc2ccc(NC(=O)Nc3ccc(Cl)c(C(F)(F)F)c3)c(F)c2)ccn1	10.8 µM (active)	
CCc1c2c(nc3ccc(OC(=O)N4CCC(N5CCCCC5)CC4)cc13)-c1cc3c(c(=O)n1C2)COC(=O)[C@]3(O)CC		0
Cc1nnc(C(=O)NC(C)(C)c2nc(C(=O)NCc3ccc(F)cc3)c(O)c(=O)n2C)o1	0.0171 µM (active)	
C[n+]1c2cc(N)ccc2cc2ccc(N)cc21 (tested in a mixture with another compound)	4.82 µM (active)	
COC(=O)C[C@](O)(CCCC(C)(C)O)C(=O)O[C@@H]1C(OC)=C[C@]23CCCN2CCc2cc4c(cc2[C@H]13)OCO4	1.36 µM (active)	
C[C@@H]1CCO[C@H]2Cn3cc(C(=O)NCc4ccc(F)cc4F)c(=O)c(O)c3C(=O)N12	0.0054 µM (active)	
COc1cc2c(cc1Cc1cccc(Cl)c1F)c(=O)c(C(=O)O)cn2[C@H](CO)C(C)C	0.215 µM (active)	
Cc1c(N)nc(C(CC(N)=O)NCC(N)C(N)=O)nc1C(=O)NC(C(=O)NC(C)C(O)C(C)C(=O)NC(C(=O)NCCc1nc(-c2nc(C(=O)NCCCN[C@@H](C)c3ccccc3)cs2)cs1)C(C)O)C(O[C@@H]1O[C@@H](CO)[C@@H](O)[C@H](O)[C@@H]1O[C@H]1O[C@H](CO)[C@@H](O)[C@H](OC(N)=O)[C@@H]1O)c1cnc[nH]1 (stereo partly specified)	0.304 µM (active)	
N#CC(c1ccc(Cl)cc1)c1c(Cl)cc(-n2ncc(=O)[nH]c2=O)cc1Cl (stereo unspecified)	10.8 µM (active)	
Nc1ccn([C@@H]2O[C@H](CO)[C@@H](O)C2(F)F)c(=O)n1	0.171 µM (active)	
CC(C)(C)C(=O)OCOP(=O)(COCCn1cnc2c(N)ncnc21)OCOC(=O)C(C)(C)C	0.0681 µM (active)	

SMILES	Potency	activity, negative = inhibition [%]
CC[C@@]1(O)C(=O)OCc2c1cc1n(c2=O)Cc2cc3c(CN(C)C)c(O)ccc3nc2-1	0.383 µM (active)	
COc1cccc2c1C(=O)c1c(O)c3c(c(O)c1C2=O)C[C@@](O)(C(=O)CO)C[C@@H]3O[C@H]1C[C@H](N)[C@@H](O)[C@H](C)O1	4.82 µM (active)	
COc1ccc2cc1Oc1ccc(cc1)C[C@H]1c3c(cc4c(c3Oc3cc5c(cc3OC)CCN(C)[C@@H]5C2)OCO4)CCN1C	21.5 µM (active)	
CO[C@@]12[C@H](COC(N)=O)C3=C(C(=O)C(C)=C(N)C3=O)N1C[C@@H]1N[C@@H]12	3.41 µM (active)	
NCCNc1ccc(NCCN)c2c1C(=O)c1ccncc1C2=O	3.41 µM (active)	
O=C1c2c(O)ccc(O)c2C(=O)c2c(NCCNCCO)ccc(NCCNCCO)c21	0.171 µM (active)	
Cc1cc(C(C#N)c2ccc(Cl)cc2)c(Cl)cc1NC(=O)c1cc(I)cc(I)c1O (stereo unspecified)	30.4 µM (active)	
C=C1c2c(Cl)ccc(O)c2C(O)=C2C(=O)[C@@]3(O)C(O)=C(C(N)=O)C(=O)[C@@H](N(C)C)[C@@H]3[C@@H](O)[C@H]12	15.2 µM (active)	
CC[C@@]1(O)C(=O)OCc2c1cc1n(c2=O)Cc2cc3c([N+](=O)[O-])cccc3nc2-1	0.124 µM (active)	
Cc1oncc1C(=O)Nc1ccc(C(F)(F)F)cc1		0
COc1ccc(Cc2nccc3cc(OC)c(OC)cc23)cc1OC	19.2 µM (active)	
COC(=O)C1=C(C)NC(C)=C(C(=O)OCC(C)C)C1c1ccccc1[N+](=O)[O-] (stereo unspecified)	24.1 µM (active)	
COc1cc2nccc(Oc3ccc(NC(=O)C4(C(=O)Nc5ccc(F)cc5)CC4)cc3)c2cc1OC	21.5 µM (active)	
CCN(CC)CCNC(=O)c1c(C)[nH]c(/C=C2\C(=O)Nc3ccc(F)cc32)c1C	17.1 µM (active)	
Cc1cc(-n2c(=O)[nH]c(=O)n(C)c2=O)ccc1Oc1ccc(S(=O)(=O)C(F)(F)F)cc1	19.2 µM (active)	
